# Results: the supplement of paper PMC12669032
# Values without a mark were called inactive.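 Rule for the calls: active = AUC reduced over 20% with Padj below 0.05 in at least 2 of 3 replicates; inactive = otherwise.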
# How the values were obtained:
# Experiment in all cases: growth AUC relative to DMSO control (median of replicates) (fraction); higher = more growth (less inhibition), active = hit call of the paper
# Conditions in all cases: 20 µM; 24 h
# [1] = test system: Coprococcus comes
# Method in brief: (§1)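 Each value is the median of three biological replicates, grown on separate days, of a gut bacterial monoculture incubated anaerobically at 37 °C in mGAM with 20 µM compound (1% DMSO). Cultures started at OD600 0.05 and were read at OD600 hourly for 24 h, with the minimum OD set to 0. Area under the growth curve was normalised to the plate median of solvent-only wells, or to row and column medians on the industrial chemical plate.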
# [2] = test system: Escherichia coli ED1a
# Method in brief: as §1
# [3] = test system: Escherichia coli IAI1
# Method in brief: as §1
# [4] = test system: Eubacterium rectale
# Method in brief: as §1
# [5] = test system: Fusobacterium nucleatum subsp. animalis
# Method in brief: as §1
# [6] = test system: Lactobacillus gasseri
# Method in brief: as §1
# [7] = test system: Lactobacillus paracasei
# Method in brief: as §1
# [8] = test system: Odoribacter splanchnicus
# Method in brief: as §1
# [9] = test system: Parabacteroides distasonis
# Method in brief: as §1
# [10] = test system: Parabacteroides merdae
# Method in brief: as §1
# [11] = test system: Roseburia intestinalis
# Method in brief: as §1
# [12] = test system: Streptococcus salivarius
# Method in brief: as §1
Compound,growth AUC [1],growth AUC [2],growth AUC [3],growth AUC [4],growth AUC [5],growth AUC [6],growth AUC [7],growth AUC [8],growth AUC [9],growth AUC [10],growth AUC [11],growth AUC [12]
COC(=O)c1ccc(C(=O)OC)cc1,0.981,1,0.989,1,1.01,0.981,0.958,0.989,0.993,0.993,0.997,0.951
Cc1nc(C(F)(F)F)c(C(=O)Nc2c(Br)cc(OC(F)(F)F)cc2Br)s1,1.06,1.02,1.02,0.852,1.09,1.15,1.1,0.942,0.944,1,1.08,0.972
CC(=O)CC(c1ccccc1)c1c(O)c2ccccc2oc1=O (stereo not given),1.01,0.967,0.982,0.963,1.02,0.957,0.943,0.927,0.907,1.01,0.952,1
O=C(O)COc1cc(N2C(=O)C3=C(CCCC3)C2=O)c(F)cc1Cl,1.01,1.01,1,1.03,1.02,0.967,1.05,1.03,1.03,1.04,0.987,0.977
CN(C)C(=O)Nc1ccc(Cl)c(Cl)c1,1.02,0.985,0.963,0.978,1.02,0.968,0.971,0.888,1.09,0.907,1.03,1.01
CC(C)N(C(=O)C(=O)O)c1ccccc1,1.03,1.06,1.05,1.11,1.09,1.07,1.02,1.05,1.07,1.03,1.02,1.02
Nc1cccc(O)c1,1.06,1.01,1.01,0.984,1,1.04,0.94,0.975,0.993,1,0.989,1.02
CCNc1nc(NC(C)(C)C)[nH]c(=O)n1,0.988,1.02,0.987,1.03,0.99,0.899,1.04,0.948,1.01,0.994,1.03,1.03
Oc1c(Cl)cc(Cl)c(Cl)c1Cc1c(O)c(Cl)cc(Cl)c1Cl,0.19 (active),0.867,0.856,0.0106 (active),0.078 (active),0.037 (active),0.0796 (active),0.018 (active),0.026 (active),0.0156 (active),0.0498 (active),0.0329 (active)
COc1ccc(Cl)c(Cl)c1Cl,0.994,0.983,1.02,0.966,0.982,1.01,0.993,1.01,1.04,0.961,0.999,1.06
c1ccc2cc3c(ccc4ccccc43)cc2c1,1,0.999,0.994,1.08,1.01,0.969,1,0.992,0.961,0.995,1.01,0.962
NC(=O)c1c(Cl)cccc1Cl,0.984,1.01,0.983,1.09,1.1,0.917,1.03,1.07,0.99,0.996,0.906,0.991
O.O.O=[N+]([O-])c1ccc([O-])cc1.[Na+],1.09,1.05,1.01,0.918,0.968,1.01,1.04,0.85,0.971,0.994,0.999,1.05
C=CCc1ccc(O)c(OC)c1,0.971,1.03,1,1.01,1,0.95,0.957,0.96,0.97,0.996,0.937,0.975
CCCCC(CC)COC(=O)COc1cc(Cl)c(Cl)cc1Cl (stereo not given),0.976,0.99,1.03,0.903,0.9,1.06,1.05,0.998,0.965,0.937,0.966,1
CCCCCCC(C)OC(=O)C(C)Oc1ccc(Cl)cc1C (stereo not given),0.994,0.985,0.999,0.96,0.956,1,0.909,1.03,1.01,0.989,0.986,0.973
CCc1cccc(CC)c1N(COC)C(=O)C(=O)O,0.981,1.05,0.999,0.948,1.04,0.999,1,1.01,1.02,0.991,1,1.02
CCCN(CCC)C(=O)SCC,0.969,0.967,1.01,0.944,0.893,1.03,1.02,1,1.03,0.984,0.948,1
CCOC(=O)C(C)Oc1ccc(Oc2nc3ccc(Cl)cc3o2)cc1 (racemic),0.993,0.967,0.949,0.987,0.929,0.91,0.97,1.01,0.824,0.969,1.02,1.01
CC(C)([CH2][Sn]([CH2]C(C)(C)c1ccccc1)([CH2]C(C)(C)c1ccccc1)[O][Sn]([CH2]C(C)(C)c1ccccc1)([CH2]C(C)(C)c1ccccc1)[CH2]C(C)(C)c1ccccc1)c1ccccc1,0.98,0.999,0.978,0.998,1.03,0.963,0.988,1.06,1.04,0.954,1.02,0.972
CCCC(C)(C)C(=O)Nc1ccc(Cl)cc1,0.978,0.973,1.01,0.958,0.938,1.1,0.989,0.958,0.928,0.949,0.945,0.963
Nc1ccc(S(=O)(=O)Nc2cnc3ccccc3n2)cc1,0.996,1,0.975,0.983,0.936,1.03,0.887,1.01,1.01,0.97,0.991,1.03
CSc1nc(NC2CC2)nc(NC(C)(C)C)n1,0.981,1.03,1.03,0.974,1.06,1.05,0.987,1.11,1.02,0.991,0.981,1
Cc1ccc2c(c1)[C@H](Nc1nc(N)nc(C(C)F)n1)[C@@H](C)C2 (stereo not given in full),0.968,1.03,1.02,0.91,0.857,0.982,0.986,0.902,1.09,0.972,0.948,1.01
CC1COc2ccccc2N1C(=O)C(Cl)Cl (stereo not given),0.887,0.985,0.973,0.989,0.688,0.903,1.11,0.979,0.931,0.95,0.92,0.944
